This is an account of results in PubChem BioAssay (NCATS).

Where “and” joins values, the source holds several entries; their conditions need not be identical. Equal values may be shown once. Inconclusive results are not listed. Unmarked numbers belong to inactive results. Calls of active or inactive are those of the source. The call rests on the fitted dose curve; in most records, active means well fitted curve in the direction sought with a large enough effect; inconclusive means small, poorly fitted or top-dose-only effect, or another doubt; inactive means no such curve, though single readings can be large; an effect the other way counts as inactive or inconclusive.

The nature of assay [1]: qHTS of pediatric cancer cell lines to identify multiple opportunities for drug repurposing: Primary screen for SJ-GBM2 cells (AID 1347091). Further: potency means the concentration at half of the fitted maximal effect. The procedure, abridged:
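Eight- or eleven-point concentration series, 48 h treatment at 37 degrees C in growth media; readout CellTiter-Glo luminescence. Potency and efficacy were taken from the concentration-response curves.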
A general note: Quantitative high-throughput screening tests each substance at several concentrations.

Assay [2] can be described thus: qHTS of pediatric cancer cell lines to identify multiple opportunities for drug repurposing: Primary screen for A673 cells (AID 1347092). Further: nearly all actives have a fitted effect of over 45% in size. Further: potency means the concentration at half of the fitted maximal effect. The method, boiled down:
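Luminescence from CellTiter-Glo, taken after 15 min at room temperature, served as the proxy for metabolically active cells following 48 h treatment. Both potency and efficacy were taken from curves fitted to the titration data.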

The nature of assay [3]: qHTS of pediatric cancer cell lines to identify multiple opportunities for drug repurposing: Primary screen for SK-N-MC cells (AID 1347093). Further: potency means the concentration at half of the fitted maximal effect. The method, boiled down:
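Metabolically active cells were quantified by ATP-dependent luminescence (CellTiter-Glo, 15 min at room temperature) following 48 h treatment. Cells had been plated at 500-1,000 per well and settled for 5 h beforehand.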

Assay [4] can be described thus: qHTS of pediatric cancer cell lines to identify multiple opportunities for drug repurposing: Primary screen for BT-37 cells (AID 1347094). Further: potency means the concentration at half of the fitted maximal effect. The procedure, abridged: (§1)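 Quantitative HTS format: each compound titrated (MIPE 11 points from 0.78 nM, NPC 8 points from 0.59 nM) onto cells plated 5 hours earlier. After 48 h at 37 degrees C, CellTiter-Glo luminescence was recorded.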

Assay [5] is described as follows: qHTS of pediatric cancer cell lines to identify multiple opportunities for drug repurposing: Primary screen for NB-EBc1 cells (AID 1347095). Further: potency means the concentration at half of the fitted maximal effect. The procedure, abridged: as §1
Assay [6] can be described thus: qHTS of pediatric cancer cell lines to identify multiple opportunities for drug repurposing: Primary screen for U-2 OS cells (AID 1347096). Further: nearly all actives have a fitted effect of over 50% in size. The procedure, abridged:
(§2)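 Cells (500-1,000/well) in growth media were settled 5 h at 37 degrees C, then given compounds for 48 h. Viability was read as CellTiter-Glo luminescence. Primary runs used MIPE at 11 points (0.78 nM-46 µM) and NPC at 8 points (0.59 nM-46 µM); follow-ups used 11 points.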

Assay [7] in a line: qHTS of pediatric cancer cell lines to identify multiple opportunities for drug repurposing: Primary screen for NB1643 cells (AID 1347099). Further: nearly all actives have a fitted effect of over 50% in size. Further: potency means the concentration at half of the fitted maximal effect. The procedure, abridged:
as §1

Assay [8] can be described thus: qHTS of pediatric cancer cell lines to identify multiple opportunities for drug repurposing: Primary screen for LAN-5 cells (AID 1347100). Further: potency means the concentration at half of the fitted maximal effect. The procedure, abridged:
as §2

Assay [9] in a line: qHTS of pediatric cancer cell lines to identify multiple opportunities for drug repurposing: Primary screen for BT-12 cells (AID 1347101). Further: nearly all actives have a fitted effect of over 25% in size. Further: potency means the concentration at half of the fitted maximal effect. The procedure, abridged:
(§3)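 Cells (500-1,000/well) rested 5 h, then received compounds for 48 h; metabolically active cells were measured by CellTiter-Glo luminescence. Final concentrations spanned up to 46 µM (MIPE, 11-point) or 0.59 nM-46 µM (NPC, 8-point) in primary screens, 11-point in follow-ups.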

Assay [10] can be described thus: qHTS of pediatric cancer cell lines to identify multiple opportunities for drug repurposing: Primary screen for Rh18 cells (AID 1347102). Further: nearly all actives have a fitted effect of over 65% in size. The procedure, abridged:
as §2

Assay [11] in a line: qHTS of pediatric cancer cell lines to identify multiple opportunities for drug repurposing: Primary screen for RD cells (AID 1347104). Further: nearly all actives have a fitted effect of over 55% in size. Further: potency means the concentration at half of the fitted maximal effect. The method, boiled down: as §1
The nature of assay [12]: qHTS of pediatric cancer cell lines to identify multiple opportunities for drug repurposing: Primary screen for MG 63 (6-TG R) cells (AID 1347105). Further: nearly all actives have a fitted effect of over 50% in size. Further: potency means the concentration at half of the fitted maximal effect. The method, boiled down:
as §1

Assay [13] is described as follows: qHTS of pediatric cancer cell lines to identify multiple opportunities for drug repurposing: Primary screen for control Hh wild type fibroblast cells (AID 1347106). Further: nearly all actives have a fitted effect of over 55% in size. Further: potency means the concentration at half of the fitted maximal effect. The method, boiled down:
as §2

Assay [14] can be described thus: qHTS of pediatric cancer cell lines to identify multiple opportunities for drug repurposing: Primary screen for Rh30 cells (AID 1347107). Further: series mostly up to about 46 µM; nearly all actives have a fitted effect of over 75% in size. The method, boiled down: as §2
A short description of assay [15]: qHTS of pediatric cancer cell lines to identify multiple opportunities for drug repurposing: Primary screen for Rh41 cells (AID 1347108). Further: nearly all actives have a fitted effect of over 70% in size. Further: potency means the concentration at half of the fitted maximal effect. The method, boiled down: as §1
The nature of assay [16]: qHTS of pediatric cancer cell lines to identify multiple opportunities for drug repurposing: Primary screen for OHS-50 cells (AID 1347103). Further: nearly all actives have a fitted effect of over 40% in size. Further: potency means the concentration at half of the fitted maximal effect. The procedure, abridged:
as §3

The nature of assay [17]: qHTS of pediatric cancer cell lines to identify multiple opportunities for drug repurposing: Primary screen for Saos-2 cells (AID 1347097). Further: nearly all actives have a fitted effect of over 40% in size. Further: potency means the concentration at half of the fitted maximal effect. The method, boiled down:
as §1

Assay [18] in a line: qHTS of pediatric cancer cell lines to identify multiple opportunities for drug repurposing: Confirmatory screen for NB1643 cells (AID 1347109). Further: potency means the concentration at half of the fitted maximal effect; nearly all actives have a fitted effect of over 45% in size. The procedure, abridged: as §2
Assay [19] in a line: qHTS of pediatric cancer cell lines to identify multiple opportunities for drug repurposing: Confirmatory screen for A673 cells (AID 1347110).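 Further: potency means the concentration at half of the fitted maximal effect; cells exposed to compound for 48 h before the viability read; nearly all actives have a fitted effect of over 65% in size.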 The procedure, abridged:
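qHTS titration format: primary MIPE 0.78 nM-46 µM (11 pts), NPC 0.59 nM-46 µM; confirmation 11 pts. 48 h, CTG luminescence.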

Assay [20] is described as follows: qHTS of pediatric cancer cell lines to identify multiple opportunities for drug repurposing: Primary screen for SK-N-SH cells (AID 1347098).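 Further: DMSO served as neutral control and bortezomib at 2.3 µM as positive control; nearly all actives have a fitted effect of over 65% in size.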 The procedure, abridged: as §3

As for `CC(C)(N)Cc1ccc(Cl)cc1`, the Potency entry in assay [1], in assay [2], in assay [3], in [4], in [5] and in assay [6] was “inactive” in each case. Moreover, the Potency result in assay [7], in assay [8], in assay [9], in [10], in assay [11] and in assay [12] was “inactive” each time. Also, the Potency result in assay [13], in assay [14] and in [15] was “inactive” in each case.

With `CCC1(C2=NCCN2)Cc2ccccc2O1` (stereo not given), the Potency result in assay [1], in assay [2], in [3], in assay [4], in [5] and in assay [6] was “inactive” throughout. Further, the Potency entry in [7], in assay [8], in assay [9], in assay [10], in assay [16] and in [11] was “inactive” in each case. In addition, the Potency entry in assay [12], in assay [13], in assay [14] and in [15] was “inactive” each time.

As for `c1ccc2c(c1)Nc1ccccc1S2`, the Potency entry in [1], in assay [2], in [3], in [4], in [5] and in [6] was “inactive” throughout. Moreover, the Potency result in [7], in assay [8], in assay [9], in [10], in assay [11] and in assay [12] was “inactive” in each case. Also, the Potency entry in assay [13], in assay [14] and in assay [15] was “inactive” in each case.

For `CN(C)CCN(C)CCc1ccc(Cl)c(Cl)c1`, the Potency entry in assay [1], in [2], in assay [5], in assay [6], in assay [17] and in assay [8] was “inactive” in each case. Moreover, the Potency result in [9], in assay [10], in assay [12], in assay [13], in assay [14] and in assay [15] was “inactive” each time. For the same compound, in [3], the Potency is 14.8 µM (active).

With `CC(=O)[C@H]1CC[C@H]2[C@@H]3CC[C@H]4C[C@H](O)CC[C@]4(C)[C@H]3C(=O)C[C@]12C`, the Potency result in assay [1], in assay [2], in assay [3], in assay [4], in [5] and in assay [6] was “inactive” in each case. The Potency entry in assay [7], in [8], in assay [9], in assay [10], in assay [11] and in assay [12] was “inactive” throughout. Moreover, the Potency result in assay [13], in assay [14] and in assay [15] was “inactive” each time.

For the compound `CNC(=O)c1ccc(N2C(=S)N(c3ccc(C#N)c(C(F)(F)F)c3)C(=O)C23CCC3)cc1F`, the Potency entry in assay [1], in assay [4], in [17], in assay [9] and in assay [10] was “inactive” in each case. The Potency in assay [2] was 18.7 µM (active); in [3], 5.9 µM (active); in assay [12], 11.8 µM (active); in assay [13], 13.2 µM (active); in assay [15] it was 11.8 µM (active).

As for `C[C@@H]1O[C@@H](O[C@H]2C[C@@H](O)[C@]3(CO)[C@H]4[C@H](O)C[C@]5(C)[C@@H](C6=CC(=O)OC6)CC[C@]5(O)[C@@H]4CC[C@]3(O)C2)[C@H](O)[C@H](O)[C@H]1O`, the Potency in [1] is 18.7 nM (active) and 75 nM (active); in [2], 46.9 nM (active) and 66.8 nM (active); in [3] it was 16.6 nM (active) and 23.7 nM (active); in assay [4], 15.3 nM (active) and 49 nM (active); in assay [5], 74.3 nM (active) and 266 nM (active); in assay [17] it was 59 nM (active) and 75 nM (active). Moreover, the Potency in assay [7] is 187 nM (active) and 299 nM (active); in [8], 46.9 nM (active) and 211 nM (active); in [9], 27.3 nM (active) and 61.7 nM (active); in assay [16], 19.3 nM (active) and 49 nM (active); in assay [11] it was 14.8 nM (active) and 33.5 nM (active); in [12] it was 14.8 nM (active) and 33.5 nM (active). Further, the Potency in assay [13] is 0.0148 µM (active); in assay [18], 369 nM (active) and 585 nM (active); in assay [19], 329 nM (active) and 282 nM (active). Moreover, in assay [14], the Potency result was “inactive”.

For `C[C@]12CCC(=O)C(O)=C1CC[C@@H]1[C@@H]2CC[C@]2(C)C(=O)CC[C@@H]12`, the Potency result in assay [1], in assay [2], in assay [3], in [4], in assay [5] and in assay [6] was “inactive” in each case. Besides, the Potency result in assay [7], in assay [8], in assay [9], in assay [10], in assay [16] and in assay [11] was “inactive” in each case. Moreover, the Potency entry in assay [12], in assay [13], in assay [14] and in assay [15] was “inactive” each time.

In the case of `NCC(O)c1ccc(O)cc1` (stereo not given), the Potency entry in assay [1], in [2], in [3], in assay [4], in [5] and in [6] was “inactive” each time. The Potency entry in assay [7], in assay [8], in assay [9], in assay [10], in assay [16] and in assay [11] was “inactive” each time. For the same compound, the Potency entry in assay [12], in [13], in assay [14] and in [15] was “inactive” each time.

On to `O=C(O)c1ccc2[nH]cc(CCCCN3CC=C(c4ccccc4)CC3)c2c1`, for which the Potency result in assay [1], in assay [2], in assay [3], in assay [4], in [6] and in assay [20] was “inactive” in each case. The Potency result in [7], in [8], in [9], in assay [10], in [11] and in assay [12] was “inactive” throughout. The Potency result in [13], in assay [14] and in [15] was “inactive” each time.

Regarding `CC[N+]1(C)CCCC(OC(=O)C(O)(c2ccccc2)c2ccccc2)C1` (stereo not given), the Potency result in assay [1], in assay [2], in assay [3], in [4], in assay [5] and in assay [6] was “inactive” throughout. The Potency result in assay [7], in assay [8], in [9], in assay [10], in assay [16] and in assay [11] was “inactive” each time. In addition, the Potency result in assay [12], in [13] and in [14] was “inactive” throughout.

In the case of `Cc1cccc(C)c1NC1=NCCCS1`, the Potency result in assay [1], in [2], in assay [3], in assay [4], in assay [5] and in assay [6] was “inactive” each time. Besides, the Potency entry in [20], in assay [8], in assay [9], in [10], in assay [16] and in assay [11] was “inactive” throughout. Moreover, the Potency result in assay [12], in assay [13], in assay [14] and in [15] was “inactive” in each case.

`CNCC(O)c1ccc(O)cc1` (stereo not given): the Potency result in assay [1], in assay [2], in assay [3], in assay [4], in assay [5] and in assay [6] was “inactive” throughout. Besides, the Potency entry in assay [20], in assay [7], in assay [8], in [9], in [10] and in assay [16] was “inactive” in each case. Besides, the Potency result in assay [11], in [12], in assay [13], in assay [14] and in assay [15] was “inactive” throughout.

As to `CC(C)CC(N(C)C)C1(c2ccc(Cl)cc2)CCC1` (stereo not given), the Potency result in [1], in assay [2], in [3], in assay [4], in [5] and in assay [6] was “inactive” in each case. Further, the Potency result in assay [7], in assay [8], in assay [9], in assay [10], in assay [16] and in assay [11] was “inactive” each time. Moreover, the Potency entry in assay [12], in [13] and in assay [14] was “inactive” throughout.
